Source: the antibiotic and cytotoxicity screens of Wong et al. (2023)
Screen size: about 39,000 compounds; about 3,300 (8.5%) were called active. The entries come from a sample that favours actives as a whole.

tested on: HepG2; assay: cytotoxicity call (relative viability < 0.9); conditions: 10 µM

Structure (SMILES)	cytotoxicity call
CC(C)[C@@H](N)c1nc2ccccc2[nH]1	inactive
CC(C)NC(=O)Nc1ccc2c(c1)C(=O)N([C@H](C)CO)C[C@H](C)[C@@H](CN(C)Cc1ccc(C(F)(F)F)cc1)OCCCC[C@@H](C)O2	inactive
Cc1noc(C)c1S(=O)(=O)N(C)C[C@H]1OCCCC[C@@H](C)Oc2ccc(NC(=O)Nc3ccccc3)cc2C(=O)N([C@@H](C)CO)C[C@@H]1C	active
CC(C)NC(=O)Nc1ccc2c(c1)CC(=O)N([C@@H](C)CO)C[C@H](C)[C@H](CN(C)S(=O)(=O)c1cccs1)O2	inactive
C[C@@H]1CN([C@@H](C)CO)C(=O)CCCn2nncc2CO[C@H]1CN(C)Cc1ccc(C(=O)Nc2ccccc2N)cc1	inactive
C[C@@H]1CN([C@@H](C)CO)S(=O)(=O)c2ccc(-c3ccc(F)cc3)cc2O[C@H]1CN(C)S(C)(=O)=O	inactive
Cn1nc(CNc2ncccn2)c2c1CNCC2	inactive
COc1ccc(S(=O)(=O)Nc2ccc3c(c2)CC(=O)N([C@@H](C)CO)C[C@@H](C)[C@@H](CN(C)S(=O)(=O)c2ccccc2)O3)cc1	inactive
Cc1ccc(S(=O)(=O)N(C)C[C@H]2OCCCC[C@H](C)Oc3ccc(NC(=O)Cc4ccccc4)cc3C(=O)N([C@H](C)CO)C[C@H]2C)cc1	inactive
C[C@@H]1CCCCO[C@H](CN(C)C(=O)Nc2ccccc2)[C@H](C)CN([C@@H](C)CO)C(=O)c2cc(NC(=O)Nc3ccc(F)cc3)ccc2O1	inactive
C[C@@H]1OC2=C(Cl)C(=O)N3CCC[C@H]3C[C@@]21O	inactive
C[C@H]1CN([C@@H](C)CO)C(=O)c2cccc(NC(=O)Nc3ccc4c(c3)OCO4)c2O[C@H]1CN(C)Cc1ccc(-c2ccccc2)cc1	inactive
Cc1ccc(OCCn2c(CC(C)(C)C)nc3ccccc32)cc1	inactive
C[C@@H]1CN([C@@H](C)CO)C(=O)c2cc(C#Cc3ccccc3F)cnc2O[C@H]1CN(C)C(=O)Cc1ccncc1	inactive
CC(=O)n1cc([C@@H]2C=C(C(=O)N3CCCCCCC3)O[C@H](OCc3ccc(CO)cc3)C2)c2ccccc21	inactive
C[C@@H]1C=CNN1C(=O)c1cccnc1	inactive
COc1ccc(C[C@H](N)C(=O)N[C@H]2[C@@H](O)[C@H](n3cnc4c(N(C)C)ncnc43)O[C@@H]2CO)cc1	active
CC(C)NC(=O)N(C)C[C@@H]1Oc2ccc(NC(=O)C3CCCCC3)cc2CC(=O)N([C@@H](C)CO)C[C@@H]1C	inactive
Cc1ccc(S(=O)(=O)Nc2ccc3c(c2)CC(=O)N([C@@H](C)CO)C[C@H](C)[C@H](CN(C)Cc2ccc(Cl)c(Cl)c2)O3)cc1	active
C[C@H](CO)N1C[C@H](C)[C@H](CN(C)CC2CC2)OCCCC[C@H](C)Oc2ccc(NC(=O)Nc3cccc4ccccc34)cc2C1=O	inactive
C[C@H]1CN([C@@H](C)CO)C(=O)c2cc(NS(=O)(=O)c3cn(C)cn3)ccc2O[C@H]1CN(C)Cc1ccccc1	inactive
C[C@H](CO)N1C[C@H](C)[C@@H](CN(C)C(=O)Nc2ccc(N3CCN(C)CC3)cc2)OCc2cnnn2CCCC1=O	inactive

Structure (SMILES)	cytotoxicity call
CC(C)NC(=O)Nc1ccc2c(c1)C(=O)N([C@@H](C)CO)C[C@H](C)[C@@H](CN(C)Cc1ccc(Cl)c(Cl)c1)OCCCC[C@H](C)O2	inactive
C[C@@H]1CN([C@@H](C)CO)C(=O)c2cc(C#CCc3ccccc3)cnc2O[C@@H]1CN(C)CC1CCOCC1	inactive
C[C@H](CO)N1C[C@H](C)[C@H](CN(C)S(=O)(=O)c2cn(C)cn2)Oc2ccc(N(C)C)cc2CC1=O	inactive
COc1ccc(NC(=O)N(C)C[C@H]2Oc3ncc(C#CCN(C)C)cc3C(=O)N([C@@H](C)CO)C[C@H]2C)cc1	inactive
C[C@@H]1CCCCO[C@@H](CN(C)C(=O)Nc2ccc(C(F)(F)F)cc2)[C@@H](C)CN([C@H](C)CO)C(=O)c2cc(NS(=O)(=O)c3cn(C)cn3)ccc2O1	inactive
CO[C@@H](CN(C)S(=O)(=O)c1cn(C)cn1)[C@@H](C)CN(C(=O)Nc1ccc(C(F)(F)F)cc1)[C@@H](C)CO	inactive
C[C@@H]1CN([C@@H](C)CO)C(=O)c2cc(NC(=O)Nc3ccccc3)ccc2O[C@@H](C)CCCCO[C@H]1CN(C)C(=O)OC(C)(C)C	inactive
Cc1noc(C)c1S(=O)(=O)N(C)C[C@@H]1OCc2cn(nn2)CCCC(=O)N([C@H](C)CO)C[C@@H]1C	inactive
CCCCC1C(=O)N(c2ccccc2)N(c2ccc(O)cc2)C1=O (stereo not given)	active
COc1ccc(NC(=O)N(C)C[C@@H]2OCCCC[C@H](C)Oc3ccc(NS(=O)(=O)c4c(C)noc4C)cc3C(=O)N([C@@H](C)CO)C[C@@H]2C)cc1	inactive
Clc1ccc2nncn2n1	inactive
C[C@@H]1CCCCO[C@H](CN(C)Cc2ccccc2)[C@H](C)CN([C@@H](C)CO)C(=O)c2cc(NC(=O)NC3CCCCC3)ccc2O1	active
C[C@H]1CN([C@@H](C)CO)C(=O)c2cc(NC(=O)CCC(F)(F)F)ccc2O[C@H]1CN(C)Cc1ccc(Oc2ccccc2)cc1	active
O=C1C(=Cc2cccs2)CCCC1=Cc1cccs1	inactive
C[C@@H]1CN([C@H](C)CO)C(=O)Cc2cc(NC(=O)Nc3ccc(F)cc3)ccc2O[C@H]1CN(C)Cc1ccc(Oc2ccccc2)cc1	active
COc1ccccc1CNC(=O)C[C@@H]1CC[C@H]2[C@@H](COC[C@H](O)CN2C(=O)Nc2ccc(F)cc2)O1	inactive
CCOC(=O)[C@H](Cc1ccccc1)NC(=O)Cn1cc(C(=O)NO)nn1	inactive
C[N+]1(C)C[C@@H](O)C[C@H]1C(=O)O	inactive
COc1ccc(C#Cc2cnc3c(c2)C(=O)N([C@H](C)CO)C[C@H](C)[C@H](CN(C)S(=O)(=O)c2cccc(F)c2)O3)cc1OC	inactive
COc1ccc(S(=O)(=O)Nc2ccc3c(c2)C(=O)N([C@@H](C)CO)C[C@@H](C)[C@H](CN(C)C(=O)Nc2c(C)noc2C)OCCCC[C@H](C)O3)cc1	inactive
Cc1ccc(S(=O)(=O)N2C[C@H](O)COC[C@@H]3O[C@@H](CC(=O)NCc4ccc(Cl)c(Cl)c4)CC[C@H]32)cc1	inactive
C[C@H]1CN([C@@H](C)CO)C(=O)Cc2cc(NC(=O)c3ccncc3)ccc2O[C@@H]1CN(C)S(=O)(=O)c1ccccc1	inactive

Structure (SMILES)	cytotoxicity call
C[C@H](CO)N1C[C@H](C)[C@H](CN(C)CC2CC2)Oc2c(NS(=O)(=O)c3cccs3)cccc2C1=O	inactive
Cc1noc(C)c1NC(=O)Nc1ccc2c(c1)CC(=O)N([C@H](C)CO)C[C@H](C)[C@@H](CN(C)C(=O)NC(C)C)O2	inactive
COc1cccc(NC(=O)N(C)C[C@@H]2Oc3cc(C#Cc4ccncc4)ccc3S(=O)(=O)N([C@H](C)CO)C[C@H]2C)c1	active
C[C@@H]1CCCCO[C@H](CN(C)C(=O)CCCN(C)C)[C@@H](C)CN([C@@H](C)CO)C(=O)c2cc(N(C)C)ccc2O1	inactive
C[C@H](CO)N1C[C@H](C)[C@@H](CN(C)C(=O)Nc2ccccc2)Oc2ccc(NC(=O)C3CC3)cc2CC1=O	inactive
CNc1ccc(-c2nc(N3CCOCC3)c3sc(CN(C)c4ncc(C(=O)NO)cn4)cc3n2)cn1	active
C[C@@H]1CN([C@@H](C)CO)C(=O)c2cc(-c3ccc(C(=O)N(C)C)cc3)cnc2O[C@@H]1CN(C)C(=O)c1cccnc1	inactive
C[C@@H]1CN([C@@H](C)CO)C(=O)c2cccc(NS(=O)(=O)c3ccccc3)c2O[C@@H]1CN(C)Cc1ccc(Oc2ccccc2)cc1	inactive
C[C@H]1CN([C@@H](C)CO)C(=O)Cc2cc(NC(=O)Nc3ccc(C(F)(F)F)cc3)ccc2O[C@H]1CN(C)CC1CCCCC1	active
C[C@H]1CN([C@@H](C)CO)C(=O)Cc2cc(NS(=O)(=O)c3ccc(Cl)cc3)ccc2O[C@H]1CN(C)Cc1ccc(C(F)(F)F)cc1	active
COc1cccc(S(=O)(=O)N2C[C@@H](O)COC[C@@H]3O[C@H](CC(=O)NCCCN4CCOCC4)CC[C@H]32)c1	inactive
C[C@@H]1CN([C@H](C)CO)C(=O)c2cccc(NC(=O)C3CCOCC3)c2O[C@@H]1CN(C)Cc1ccc(C(=O)O)cc1	inactive
C[C@H]1CN([C@@H](C)CO)C(=O)c2cc(NC(=O)Nc3ccccc3)ccc2O[C@H]1CN(C)Cc1ccc(C(F)(F)F)cc1	inactive
O=C(C[C@H]1CC[C@@H](NS(=O)(=O)c2ccccc2F)[C@H](CO)O1)NCCCN1CCOCC1	inactive
Cc1noc(C)c1S(=O)(=O)Nc1ccc2c(c1)C(=O)N([C@H](C)CO)C[C@@H](C)[C@H](CN(C)Cc1ccc(C(F)(F)F)cc1)OCCCC[C@H](C)O2	active
COc1ccc([Si](C)(C)[C@H]2[C@H](CC(=O)N(CCO)Cc3ccccc3)O[C@@]3(C(=O)N(Cc4ccc(N5C(=O)c6cccc7cccc5c67)cc4)c4ccccc43)[C@@H]2C)cc1	active
C[C@@H]1CN([C@@H](C)CO)C(=O)c2cccc(NC(=O)Nc3ccc(C(F)(F)F)cc3)c2O[C@@H]1CN(C)CC1CCCCC1	inactive
O=C(NO)c1cccc(C(=O)N/N=C/c2cc(I)cc(I)c2O)c1	inactive
CCCNC(=O)Nc1ccc2c(c1)OC[C@H](C)N(C(=O)C1CCOCC1)C[C@@H](C)[C@@H](OC)CN(C)C2=O	inactive
C[C@H]1CN([C@@H](C)CO)C(=O)Cc2cc(NC(=O)CCCCCC(=O)Nc3ccccc3N)ccc2O[C@H]1CN(C)Cc1ccccc1	inactive
Cc1noc(C)c1NC(=O)N(C)C[C@@H]1Oc2c(NC(=O)Nc3cccc4ccccc34)cccc2C(=O)N([C@@H](C)CO)C[C@@H]1C	inactive
